TDP-43 rescue = rescues yeast from TDP-43 toxicity. Potency, µM (doses to about 46.1 µM), actives largely listed as activators. yeast TDP-43 toxicity rescue, BacTiter-Glo growth, 24 h. 0.45% of 45,000 active; active = well fitted activation curve with a large enough effect; note: 0% is about no effect; nearly all actives have a fitted effect of over 55% in size
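TDP-43-expressing yeast, pregrown in raffinose, seeded at OD600 0.02 in galactose medium with compound for 24 hr at 30 deg C. Growth read by BacTiter-Glo luminescence, so rescue of toxicity appears as activation.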
* marks the source's active call; other numbers are inactive results; i = inactive. Many of the other results were omitted from the sample, so hits are more common in it than they were. Potency is the fitted concentration of half-maximal effect.

SMILES	TDP-43 rescue
CCC(=O)N1CCCC(C)(C(=O)NS(=O)(=O)c2cccs2)C1 (configuration not stated)	i
Brc1ccc(CSc2nnc(-c3cccnc3)o2)cc1	12.6µM*
COc1ccccc1/C=C(/C(=O)OCC(=O)Nc1cc(C)ccc1C)c1ccccc1	i
COc1ccc(-c2nc(CN3CCCCC3c3nccn3C)c(C)o2)c(C)c1C (configuration not stated)	i
O=C(N/N=C/C(Br)=C\c1ccccc1)c1ccco1	10µM*
N/C(=N\OC(=O)COc1ccc(Cl)cc1Cl)c1cccnc1	i
Cn1nnc2cc(C(=O)N3CCN(c4ccccn4)CC3)ccc21	i
O=C(NNC(=S)NC(=O)c1ccc(F)cc1)c1cccnc1	i
Nc1c(O)ccc2c1C(=O)c1ccccc1C2=O	i
COCCCNC(=O)c1csc([C@H]2C[C@H](O)[C@@H](CO)O2)n1	i
COc1ccc(Cc2nc3c4cnn(-c5ccccc5F)c4ncn3n2)cc1	i
CC(=O)NN1C(=O)/C(=C/c2ccc(C(C)C)cc2)SC1=S	i
O=C1NC2=C(C(=O)CCC2)C(c2ccc([N+](=O)[O-])cc2)N1 (configuration not stated)	i
Cc1ccc(/C=N/NC(=O)COc2ccc(Cl)c(C)c2)o1	i
CC1CCCCC1NC(=S)NC(=O)c1ccccc1Br (configuration not stated)	i
Cc1ccc(/C=C/C(=O)OCn2nnc3ccccc3c2=O)o1	14.1µM*
COc1ccccc1NS(=O)(=O)c1ccc(NC(=O)N2CCCCC2)cc1	i
CC1(C(=O)O)CCCN(C(=O)C2(c3ccc(Cl)cc3)CCCC2)C1 (configuration not stated)	14.1µM*
c1ccc(-c2nc(-c3ccco3)n3ccccc23)cc1	12.6µM*
CC1(C(=O)NS(=O)(=O)C2CC2)CCN(C(=O)COc2ccc(Cl)cc2Cl)C1 (configuration not stated)	i
O=S(=O)(NCc1csc(-c2ccccc2)n1)c1cccc(F)c1	i
S=c1[nH]cnc2scc(-c3ccc(Br)cc3)c12	i
Cc1cc(/C=N/NC(N)=S)c(O)c(/C=N/NC(N)=S)c1	i
Cc1cccc(C)c1OCc1nc2c3cnn(-c4ccccc4F)c3ncn2n1	i
N#C/C(=C\c1cccc(Br)c1)C(=O)N1CCCCC1	12.6µM*
SMILES	TDP-43 rescue
Cc1cnc(C(=O)N(CC(C)C)c2c(N)n(CC(C)C)c(=O)[nH]c2=O)cn1	i
O=C(Cc1ccccc1)NNC(=S)NC(=O)c1cccnc1	i
O=C(Nc1ccccc1C(=O)N/N=C/c1ccccc1)c1ccco1	i
CC(=O)c1cc(C(=O)N2CCCC(C(=O)c3ccc(Cl)cc3)C2)cs1 (configuration not stated)	i
COc1cccc(CN2C(=O)CCC2(C)C(=O)NCCc2ccc(OC)c(OC)c2)c1 (configuration not stated)	i
Cc1cc(C)c(S(=O)(=O)NCc2csc(-c3ccccc3)n2)c(C)c1	22.4µM*
O=C(c1ccc(Cl)c(S(=O)(=O)N2CCCC2)c1)N1CCN(c2ccccc2F)CC1	i
Cc1cc[n+](CC(=O)Nc2nc3ccccc3s2)cc1	i
COc1ccc(/C(N)=N/O)c(OC)c1	i
Cn1nnnc1N=N/C(=N/Nc1ccccc1)c1ccccc1	6.31µM*
Cc1cc(C)c(NC(=O)c2ccc(CNS(=O)(=O)c3cc(C(F)(F)F)ccc3Cl)cc2)c(C)c1	i
COc1ccc(-c2nc(CNS(=O)(=O)c3ccccc3)cs2)cc1	i
Cc1nn(C(=O)COc2ccccc2)c(C)c1Sc1ccccc1	i
Cc1cc(=O)[nH]c(SCC(=O)NCCC2=CCCCC2)n1	i
COc1ccc(Cl)cc1NC(=S)NCCSc1ccc(C)cc1	12.6µM*
CCOc1ccc(NC(=S)NCc2nc3ccccc3[nH]2)cc1	i
Cc1c(C=O)c2ccccn2c1C(=O)c1cccc([N+](=O)[O-])c1	i
O=C(NC(=S)Nc1cccc2cnccc12)c1ccccc1	i
COc1ccc(C(O)c2nc(-c3cccc(NC(C)=O)c3)cs2)cc1 (configuration not stated)	i
Cc1c(Cl)cccc1NC(=O)CNC(=O)c1ccccc1F	i
COCCNC(=O)C1(C)CCN(Cc2cccc(Oc3ccccc3)c2)C1 (configuration not stated)	i
COc1ccccc1Oc1ccnc2cc(Cl)ccc12	i
O=C(O)Cc1sc(Nc2ccc(Cl)cc2)nc1-c1cccs1	i
O=C(/C=C/c1ccccc1)NCCSCc1ccccc1	i
COCCCN1CC(=O)N2C(c3cccc(C)c3)c3[nH]c4ccccc4c3C[C@H]2C1=O (some centres not stated)	i
SMILES	TDP-43 rescue
Cn1nccc1-c1coc2c(C(=O)NCC3CCOCC3)cccc12	i
Cc1cc(C)cc(NC(=S)NCC2CCN(C(C)c3ccccc3)C2)c1 (configuration not stated)	i
CC1CCN(c2ccccc2NC(=O)c2ccc(Br)o2)CC1	i
COc1ccc(Br)cc1C(=O)Nc1ccc(N2CCCC2)cc1	i
CCOc1cc(/C=C2/C(=O)ON=C2C)ccc1OCc1ccccc1	i
Cn1c(CCCNC(=O)c2ccco2)nc2ccccc21	i
CC1CCN(C(=O)CSc2nnc(-c3cccnc3)o2)CC1	i
Oc1c(Cl)cc(Cl)cc1/C=C/c1ccc2cccc(O)c2n1	i
N/C(=N\OC(=O)c1ccc(Cl)cc1[N+](=O)[O-])c1cccnc1	i
O=C(COC(=O)c1ccc([N+](=O)[O-])o1)NC1CCS(=O)(=O)C1 (configuration not stated)	i
Clc1ccc2nc(NCc3ccccc3)c3nncn3c2c1	i
COc1cc(Cl)cc(/C=C/c2ccc3ccccc3n2)c1OC(C)=O	12.6µM*
O=C(NCc1cccc(Cl)c1)c1ccc(-c2cccnc2)c2ccoc12	14.1µM*
O=C(O)c1nn(CCOc2ccc(Cl)cc2Cl)c(=O)c2ccccc12	i
O=C(CN1CSCC1=O)N1CCN(S(=O)(=O)c2cc(C(F)(F)F)ccc2Cl)CC1	i
Fc1ccccc1-n1ncc2c1ncn1nc(Cc3ccccc3)nc21	11.2µM*
Cc1ccc2c(COC(=O)c3ccccc3Cl)cc(=O)oc2c1	i
